# Values joined by “and” are separate entries in the source; they are usually repeats but may differ in a detail not shown here. Equal values may be shown once. The panel holds about 83,000 compounds, 20% with a hit somewhere; the sample as a whole holds those more often.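 Cells were grown in 96-well plates and exposed to the test compound at a single concentration for 48 hours; results are reported as percent growth, with values below 10 considered active.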 Active and inactive are the calls of the source.
# How the values were obtained:
# Assay in all cases: NCI-60 one-dose screen, 48 h (100 = growth as untreated, 0 = no growth, -100 = all killed)
# Conditions in all cases: 10 µM unless noted
# UACC-62 melanoma = tested on: UACC-62 melanoma
# HCT-15 colon = tested on: HCT-15 colon
# SNB-75 CNS = tested on: SNB-75 CNS
# SNB-19 CNS = tested on: SNB-19 CNS
# U251 CNS = tested on: U251 CNS
# PC-3 prostate = tested on: PC-3 prostate
# SK-MEL-5 melanoma = tested on: SK-MEL-5 melanoma
# LOX IMVI melanoma = tested on: LOX IMVI melanoma
# SK-MEL-2 melanoma = tested on: SK-MEL-2 melanoma
# EKVX NSCLC = tested on: EKVX NSCLC
# SN12C renal = tested on: SN12C renal
# UO-31 renal = tested on: UO-31 renal
# TK-10 renal = tested on: TK-10 renal
# ACHN renal = tested on: ACHN renal
# CAKI-1 renal = tested on: CAKI-1 renal
# A498 renal = tested on: A498 renal
# CCRF-CEM leukemia = tested on: CCRF-CEM leukemia
smiles,measurement,setting,value
CC(=N\N=C\c1ccccn1)/C(C)=N/N=C/c1ccccn1,growth,UACC-62 melanoma,86% [100 µM] (inactive) and 54.1% [100 µM] (inactive)
CC1CC(=O)N(N(C)C)C(C#N)(C#N)C1(C#N)C#N (stereo not drawn),growth,UACC-62 melanoma,-96.5% [100 µM] (active) and -97.6% [100 µM] (active)
OCCN1CCN(CCCN2c3ccccc3Sc3ccc(Cl)cc32)CC1,growth,HCT-15 colon,49.6% (inactive) and 80.8% (inactive)
same,growth,SNB-75 CNS,59.8% (inactive) and 45.6% (inactive)
same,growth,SNB-19 CNS,75.6% (inactive) and 100% (inactive)
same,growth,U251 CNS,58.2% (inactive) and 73.1% (inactive)
same,growth,PC-3 prostate,47.7% (inactive) and 67% (inactive)
same,growth,SK-MEL-5 melanoma,50.4% (inactive)
same,growth,UACC-62 melanoma,-64.3% (active) and 23.5% (inactive)
same,growth,LOX IMVI melanoma,29.4% (inactive) and 69.6% (inactive)
same,growth,SK-MEL-2 melanoma,46.5% (inactive) and 74.9% (inactive)
same,growth,EKVX NSCLC,66.8% (inactive)
same,growth,SN12C renal,50.2% (inactive) and 72.8% (inactive)
same,growth,UO-31 renal,36.1% (inactive) and 45.1% (inactive)
same,growth,TK-10 renal,47.8% (inactive) and 75.4% (inactive)
same,growth,ACHN renal,62.3% (inactive) and 76.1% (inactive)
same,growth,CAKI-1 renal,47.9% (inactive) and 68.8% (inactive)
same,growth,A498 renal,58.4% (inactive) and 77.8% (inactive)
same,growth,CCRF-CEM leukemia,40.6% (inactive) and 55.9% (inactive)
O=C(Cc1nc2ccc(C(=O)c3ccccc3)cc2[nH]c1=O)C(=O)Nc1ccccc1[N+](=O)[O-],growth,UACC-62 melanoma,30.2% [100 µM] (inactive) and -20.2% [100 µM] (active)
same,growth,TK-10 renal,75.1% [100 µM] (inactive) and 12.6% [100 µM] (inactive)
COc1ccc2cc(CN3CCC(C4CCNCC4)CC3)ccc2c1,growth,UACC-62 melanoma,-93.1% [100 µM] (active) and -100% [100 µM] (active)
same,growth,TK-10 renal,-89.6% [100 µM] (active) and -100% [100 µM] (active)
CC(C)CCCC(C)[C@H]1CC[C@H]2[C@@H]3CC[C@H]4C[C@@H](CCC=C(c5cc(Cl)c(O)c(C(=O)O)c5)c5cc(Cl)c(O)c(C(=O)O)c5)CC[C@]4(C)[C@H]3CC[C@]12C (stereo partly drawn) (tested in a mixture with another compound),growth,UACC-62 melanoma,72.7% [50 µM] (inactive) and 21% [50 µM] (inactive)
same,growth,TK-10 renal,179% [50 µM] (inactive) and 2.06% [50 µM] (active)
Cc1ccc(/C=N/Nc2nc3ccccc3s2)s1,growth,UACC-62 melanoma,45% [100 µM] (inactive) and 40.5% [100 µM] (inactive)
same,growth,TK-10 renal,14.8% [100 µM] (inactive) and 8.44% [100 µM] (active)
COC(=O)c1cnn2c1n[n+]([O-])c1ccccc12,growth,UACC-62 melanoma,72.4% [100 µM] (inactive) and -65.7% [100 µM] (active)
same,growth,TK-10 renal,126% [100 µM] (inactive) and 78.8% [100 µM] (inactive)
CCCCCCCCCC(O)CC(=O)c1c(O)cccc1O (stereo not drawn),growth,UACC-62 melanoma,-96.8% [100 µM] (active) and -100% [100 µM] (active)
same,growth,TK-10 renal,4.56% [100 µM] (active) and 1.03% [100 µM] (active)
CCCCCCCCCCCCC/C=C/[C@H]1[C@@H](C(=O)OC)N1S(=O)c1ccc(C)cc1 (stereo partly drawn),growth,UACC-62 melanoma,64.8% [100 µM] (inactive) and 3.51% [100 µM] (active)
same,growth,TK-10 renal,107% [100 µM] (inactive) and 52.5% [100 µM] (inactive)

# — PubChem BioAssay (NCI)
